Measured potencies and affinities stand elsewhere. The source made the active and inactive calls.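 The calls were made as follows, unless noted: active = a dose-response fit showing signal loss, with half-maximal concentration no higher than twice the top tested dose; inconclusive = flat fit between 30% and 70% signal loss, or poor fit; inactive = the rest.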
Tests used:
[1] = C. neoformans lysis by adenylate kinase leakage – AK release luminescence, cherry-picks, dose response (AID 687000;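 active = fitted dose curve reaches 40% lysis signal rise at or below the highest valid concentration tested for that sample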;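 also: luminescent detection of adenylate kinase leaking from lysed yeast; 0% = median neutral control signal and 100% = double that signal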)
[2] = viability loss in HepG2 hepatoma cells – cell-based, cherry-picks, set 2, cytotoxicity control, dose response (AID 687002)
[3] = viability loss in HeLa cells – cell-based, ATP luminescence, cherry-pick samples, cytotoxicity control, dose response (AID 687004;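 active = a fitted half-maximal concentration no higher than twice the top valid tested dose, with signal falling as cells die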;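 also: 0% = neutral control median and -100% = staurosporine 10 µM control median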)

Measured: activity change, negative = cytotoxicity

O=C(CCCNC(=O)c1ccc(Cl)cc1)Nc1nccs1
inactive: all assays above

O=C(CN(c1ccc(F)cc1)S(=O)(=O)c1ccccc1)NCCSC1CCCCC1
inactive: all assays above

C[C@H](NC(=O)C[C@H]1CC[C@@H](NC(=O)Cc2ccccn2)[C@@H](CO)O1)c1ccccc1
inactive: all assays above

C[C@@H]1CCCCO[C@@H](CN(C)C(=O)NC2CCCCC2)[C@H](C)CN([C@@H](C)CO)C(=O)c2cc(NS(=O)(=O)c3cn(C)cn3)ccc2O1
inactive: all assays above

CC(C)N1C(=O)C2(OCCCO2)c2cc(Br)ccc21
inactive: all assays above

COCCNC(=O)C[C@H]1C=C[C@H](NS(=O)(=O)c2ccc(C)cc2)[C@@H](CO)O1
inactive: all assays above

CCOC(=O)NCc1ccc2[nH]c(C)cc2c1
inactive: all assays above

COc1cccc(S(=O)(=O)Nc2ccc3c(c2)OC[C@@H](C)NC[C@H](C)[C@@H](OC)CN(C)C3=O)c1
inactive: all assays above

S=C(NCCc1cccc(Cl)c1)NC1CCCCC1
inactive: all assays above

CNC(=O)CN(c1ccc(OC)cc1)S(=O)(=O)c1ccc(F)cc1
inactive: all assays above

Cc1cccc(C)c1NC(=O)C1CCCCN1C (stereo not given)
inactive: all assays above

CC(NC(=O)COc1ccccc1-c1ccccc1)c1ccccc1 (stereo not given)
inactive: all assays above

CCN(C(=O)CSc1ncnc2c1cnn2-c1ccccc1)C1CCS(=O)(=O)C1 (stereo not given)
inactive: all assays above

CCNC(=O)C[C@H]1CC[C@@H](NC(=O)NC2CCCCC2)[C@H](CO)O1
inactive: all assays above

CC(C)Oc1cccc(C(=O)NC(=S)Nc2ccccc2N2CCOCC2)c1
inactive: all assays above

CC(C)CC#Cc1cnc2c(c1)C(=O)N([C@@H](C)CO)C[C@H](C)[C@H](CN(C)C(=O)c1ccc3c(c1)OCO3)O2
inactive: all assays above

CNC[C@H]1Oc2ncc(C#CCC(C)C)cc2C(=O)N([C@H](C)CO)C[C@H]1C
inactive: all assays above

O=C1CCC(C(=O)Nc2cccc3ccccc23)N1 (stereo not given)
inactive: all assays above

O=C(c1cccc(F)c1)N1C[C@H]2[C@@H](c3ccccc31)[C@@H](CO)N2Cc1cocn1
inactive: all assays above

C[C@H]1CN([C@@H](C)CO)C(=O)c2cc(C#CC3(O)CCCC3)cnc2O[C@@H]1CN(C)Cc1cccnc1
inactive: all assays above

Cc1noc(C)c1NC(=O)N(C)C[C@@H]1Oc2ccc(NC(=O)NC(C)C)cc2CC(=O)N([C@@H](C)CO)C[C@@H]1C
inactive: all assays above

CC(C)NC(=O)N(C)C[C@@H]1Oc2c(NC(=O)C3CCCCC3)cccc2C(=O)N([C@@H](C)CO)C[C@@H]1C
inactive: [1] | [2] 11.5% [at 6 µM] | [3]

O=C(NC(=S)Nc1ccc(N2CCOCC2)cc1)c1cccc([N+](=O)[O-])c1
inactive: all assays above

O=C(CSc1ncnc2c1cnn2-c1ccc(F)cc1)NCc1ccc2c(c1)OCO2
inactive: all assays above

Cc1cc(C)c(NC(=O)CN2CCCCCC2)c(C)c1
inactive: all assays above

CNC[C@H]1Oc2cc(Br)ccc2S(=O)(=O)N([C@H](C)CO)C[C@H]1C
inactive: all assays above

COc1cc(NC(=O)CN2CCN(S(=O)(=O)c3ccc(C(C)C)cc3)CC2)cc(OC)c1
inactive: all assays above

C[C@H](CO)N1C[C@H](C)[C@H](CN(C)S(=O)(=O)c2cn(C)cn2)Oc2ncc(/C=C/c3ccccc3)cc2C1=O
inactive: all assays above

Cc1ccccc1OCC(=O)NCc1ccccc1
inactive: all assays above

O=C(C[C@@H]1CC[C@@H](NC(=O)c2cccnc2)[C@@H](CO)O1)NCCN1CCCCC1
inactive: all assays above

CN1c2ccc(Br)cc2[C@@H]2[C@@H](CCN2C(=O)Cc2cccnc2)[C@@H]1CO
inactive: all assays above

CCCC(=O)N1CCC1(C)C(=O)Nc1cc(C)ccc1C (stereo not given)
inactive: all assays above

C[C@@H]1CN([C@H](C)CO)C(=O)Cc2cc(NC(=O)CCCCCC(=O)Nc3ccccc3N)ccc2O[C@H]1CN(C)C(=O)Nc1ccccc1
inactive: all assays above

CCC(C)N(C(=O)CSc1ncnc2c1cnn2-c1ccccc1)C1CCS(=O)(=O)C1 (stereo not given)
inactive: all assays above

C[C@H]1CN([C@@H](C)CO)C(=O)Cc2cc(NC(=O)C3CC3)ccc2O[C@@H]1CN(C)C(=O)Nc1cccc2ccccc12
inactive: all assays above

Cc1ccc(N(C(=O)C2CCC(=O)N2)C2(C(=O)NC3CCCC3)CCCCC2)cc1 (stereo not given)
inactive: all assays above

COc1cccc(NC(=O)CN2CCN(S(=O)(=O)c3ccc(C(C)C)cc3)CC2)c1
inactive: all assays above

CCc1ccc(NC(=O)[C@H](C)NC(=O)C2CCN(C(=O)[C@@H](N)CC(C)C)CC2)cc1
inactive: all assays above

O=C(CCN1CCCCC1)NCC[C@@H]1CC[C@H](NC(=O)c2ccc(F)cc2)[C@@H](CO)O1
inactive: all assays above

CC(=O)c1ccc(N2CCN(C(=O)Cc3cccs3)CC2)cc1
inactive: all assays above

CCCn1c(=S)[nH]c2cc(Cl)ccc21
inactive: all assays above

Cc1cccc(C)c1NC(=S)NN(Cc1ccccc1)c1ccccc1
inactive: all assays above

CO[C@H]1CC[C@@H]2CCOc3c(C#N)cccc3C(=O)N(C)C[C@@H](OC)[C@@H](C)C(=O)N(C)C[C@@H]1O2
inactive: all assays above

N#Cc1ccc(C23CC4(C2)[C@H](CN(Cc2ccc(C(F)(F)F)cc2)[C@@H]4c2ccccc2)C3c2ccccc2)cc1 (stereo not given in full)
inactive: all assays above

COc1ccc(N2CCN(C(=O)CSc3ncnc4c3cnn4-c3ccccc3C)CC2)cc1
inactive: all assays above

COc1ccc(NC(=O)CSc2ncnc3c2cnn3CCc2ccccc2)cc1
inactive: all assays above

COC(=O)C1=C(C)N(Cc2ccc(F)cc2)C(=S)NC1c1cccc(OC)c1 (stereo not given)
inactive: all assays above

COCC#Cc1ccc2c(c1)O[C@H](CN(C)S(=O)(=O)c1ccc(OC)cc1)[C@H](C)CN([C@H](C)CO)S2(=O)=O
inactive: all assays above

COCC#Cc1cnc2c(c1)C(=O)N([C@@H](C)CO)C[C@H](C)[C@H](CN(C)C(=O)Nc1ccc(OC)cc1)O2
inactive: all assays above

Cc1cccc(C)c1NC(=O)C1(NC(=O)C2CCC(=O)N2)CCCCC1 (stereo not given)
inactive: all assays above

C[C@@H]1CN([C@@H](C)CO)C(=O)c2cc(NC(=O)C3CC3)ccc2O[C@H]1CN(C)Cc1ccc2c(c1)OCO2
inactive: all assays above

O=C(c1cccs1)N1CCN(c2nc3ccccc3s2)CC1
inactive: all assays above

C[C@H](CO)N1C[C@H](C)[C@H](CN(C)CC2CCCCC2)Oc2c(NS(C)(=O)=O)cccc2C1=O
inactive: all assays above

O=C(CN(c1ccccc1)S(=O)(=O)c1ccc(F)cc1)NC1CCCCCC1
inactive: all assays above

C[C@H](CO)N1C[C@H](C)[C@H](CN(C)Cc2ccc(Cl)c(Cl)c2)Oc2c(NC(=O)Nc3ccccc3)cccc2C1=O
inactive: all assays above

Cc1ccccc1S(=O)(=O)N[C@@H]1CC[C@H](CCNS(=O)(=O)c2cccc(F)c2)O[C@H]1CO
inactive: all assays above

O=C(NC(=S)Nc1ccccc1[N+](=O)[O-])c1ccccc1
inactive: all assays above

O=C(Nc1ccc2ncccc2c1)c1ccccc1
inactive: all assays above

Cc1ccc(OCC(=O)NC(C)c2ccccc2)cc1C (stereo not given)
inactive: all assays above

O=C(NC(=S)NCC1COc2ccccc2O1)c1ccccc1 (stereo not given)
inactive: all assays above
